Reference: PubChem BioAssay AID720514 (Broad Institute, 2013)
Hit rate of the full screen: of about 2,100 compounds, about 300 (14%) were called active. Inconclusive results (about 2%) are left out.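 Rule for the calls: active = every replicate test run called active, with the signal falling and half-maximal concentration within twice the top valid dose; inconclusive = the replicate test runs disagree in their calls; inactive = every test run inactive, including effects in the opposite direction.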 The list is a sample of the results. Results with a measured potency or affinity are listed apart.

Assay: reduced cellular PGC1a acetyl-lysine signal – cell-based, cherry-picked samples, dose response (AID 720514);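 note: 0% = neutral control wells and -100% = positive control wells; actives lower the acetylation signal so they count as inhibitors of PGC1a acetylation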
Details: U2OS PGC1a acetylation, AlphaLISA, overnight; series mostly up to 19.5 µM; activity change, negative = inhibition: at the top concentration

Activity change, negative = inhibition, inactive:
CCC(C)(C)n1nnnc1C(c1ccccc1OC)N1CCSCC1 (centres undefined) 97.3%, CC(NS(=O)(=O)c1ccccc1Cl)C1CC2CCC1C2 (centres undefined) 144%, C/C=C(/C)C(=O)O[C@@H]1c2cc(OC)c(OC)c(OC)c2-c2c(cc3c(c2OC)OCO3)C[C@H](C)[C@]1(C)O 111% [at 5 µM], O=C(CCc1nc2ccccc2c(=O)[nH]1)Nc1ccc(N2CCCCC2)cc1 77.8%, Cn1ncc(C(=O)Nc2ccc(Cl)cc2)c1C(F)(F)F 17.4%, O=C(CCCCCN1C(=O)c2cccc3cccc(c23)C1=O)NCc1cccnc1 237%, O=C(NCc1ccccc1)C1Cc2c(-c3ccc(Cl)cc3)ccnc2O1 (centres undefined) 40.4%, O=C(NCc1cccnc1)c1ccc(NC(=O)c2ccc(Br)cc2)cc1 240%, O=C(CCCc1nc(-c2ccccc2Cl)no1)NCc1cccnc1 124% [at 10 µM], COc1cccc(N(CC(=O)NCc2cccnc2)S(C)(=O)=O)c1 57.6%, O=C(Cc1ccc(Cl)cc1)c1c[nH]c(C(=O)NCc2cccnc2)c1 94.9%, CN(C)CC(O)c1ccc(C=Cc2ccc(Cl)cc2)cc1 (centres undefined) 40% [at 5 µM], CC(=O)Nc1ccc(NC(=O)CN(c2cccc([N+](=O)[O-])c2)S(C)(=O)=O)cc1 251%, COc1ccc(CCn2c(-c3ccc(OC)cc3)nc3c(c(=O)c4ccccc4n3C)c2=O)cc1 44.1% [at 10 µM], COc1ccccc1/C=C1\SC(=O)N(CCC(=O)NCCCn2ccnc2)C1=O 145% [at 10 µM], CCN(CC)C(=O)CSc1nnc2nnc3cc(Cl)ccc3n12 43.8%, COC(=O)c1ccc(NC(=O)c2cccnc2)cc1 224% [at 10 µM], COc1ccccc1NC(=O)c1ccc(NC(=O)CNC(=O)c2ccc(OC)c(OC)c2)cc1 42.6%, COc1ccc(-c2csc3nc(C)nc(N4CCC(C)CC4)c23)cc1OC 76.6%, COc1ccc(Nc2nnc(-c3ccc(C(N)=O)cc3)c3ccccc23)cc1 160%, COc1ccc(Nc2nnc(C)c3ccccc23)cc1 103%, O=C(Cc1ccccc1)Nc1cccc(-c2nc3ncccc3o2)c1 67.1%, CC1CC(NS(=O)(=O)c2cccs2)CC(C)(C)C1 (centres undefined) 194%, Nc1c(C(=O)Nc2ccccc2)sc2ncc([N+](=O)[O-])cc12 63.9%, COc1ccc(Nc2nc(N)c(C(=O)c3ccc(OC)cc3)s2)cc1 47.2%, OC1CCCC1NCc1ccnc2cc(Cl)ccc12 (centres undefined) 217%, Cc1ccc(Nc2nnc(C)c3ccccc23)c(C)c1 71.2%, COc1ccc(OC)c(C(=O)/C=C/c2ccccc2C(F)(F)F)c1 89.2%, C[C@@H]1CN([C@H](C)CO)C(=O)c2c(c3ccccc3n2C)-c2ccccc2CO[C@@H]1CN(C)C(=O)Nc1cccc(C(F)(F)F)c1 80.6%, COc1cc(-c2cnc3c(NC(C)=O)cc(-c4ccccc4CN(C)C)cn23)cc(OC)c1OC 70%, Cn1c(CN2CCCC2)nc2cc(NC(=O)COc3ccc(Cl)cc3)ccc21 35.3%, C=CCS(=O)(=O)c1nc2ccccc2s1 95.6% [at 10 µM], Cc1cc(C)nc(NC(=O)c2c(-c3ccccc3Cl)noc2C)n1 49.6%, COc1cc(-c2nnn(CC#N)n2)ccc1OCc1ccccc1 376%, COc1ccc(-c2cc(-c3ccccc3O)[nH]n2)cc1OC 80.7%, O=C(Nc1ccccc1)C1=C[C@@H](c2ccc(C(F)(F)F)cc2)C[C@@H](OCc2ccc(CO)cc2)O1 107%, COc1ccccc1NC(=O)N1C[C@@H]2N[C@H](C1)C2c1ccc(/C=C/c2ccccc2)cc1 (some centres undefined) 42.9% [at 10 µM], O=C(C1CCC1)N1CCN(S(=O)(=O)c2ccccc2)CC1 90.3% [at 10 µM], COC(=O)C[C@H]1c2cc(C(F)(F)F)ccc2S(=O)(=O)N1Cc1ccc(OC)cc1 62.4%, Cc1nnc(NCc2ccccc2)c2ccccc12 123%, O=C(CC1CC1)N[C@H]1CC[C@H](CCNS(=O)(=O)c2ccc(Cl)cc2)O[C@H]1CO 42.8%, CC(=O)c1cc(-c2ccccc2)n(CCC(=O)NC2CCCCC2)c1C 58.1%, O=C(c1cc(C2CC2)on1)N1CCCC(N2CCN(c3cccc(C(F)(F)F)c3)CC2)C1 (centres undefined) 45.6%, COc1cc2cc(-c3ccc(O)cc3O)nc(C)c2cc1OC 19.4%, Cc1ccc(C(=O)N2CCN(c3ccc(NC(=O)c4ccc(Br)o4)cc3)CC2)cc1 131%, O=C(Cc1ccccc1)N1CCN(c2ccc([N+](=O)[O-])cc2)CC1 148%, O=C(CN1CCC(n2nnc3cc(F)ccc32)CC1)NCc1ccco1 103%, C[C@@H]1CN([C@@H](C)CO)C(=O)c2c(c3ccccc3n2C)-c2ccccc2CO[C@@H]1CN(C)C(=O)Nc1ccc(F)cc1 137%, Cc1cc(C)c2nc(N(CCCN(C)C)C(=O)c3ccc(S(=O)(=O)N4CCCCCC4)cc3)sc2c1 96% [at 10 µM], CN1c2ccccc2C2(C)CCCC3=Cc4cccc([N+](=O)[O-])c4OC312 (centres undefined) 99.6%, O=C(Cc1ccccc1)Nc1ccc(NC(=O)c2cccs2)cc1 176%, Cc1cccc(C(=O)Nc2ccc(C(=O)/C=C/c3cccnc3)cc2)c1 123% [at 10 µM], O=C(CS(=O)CC(=O)Nc1cccc2c1CCCC2)Nc1ccc(F)cc1 (centres undefined) 107%, Nc1c(C(=O)Nc2ccccc2)c2nc3ccccc3nc2n1CCCN1CCOCC1 67.9% [at 10 µM], Clc1ccc(-c2nnc(-c3ccccc3)nc2N2CCSCC2)cc1 44.6%, CNC(=O)c1nnsc1S(=O)c1ccc(Cl)cc1 (centres undefined) 47.6% [at 10 µM], CC(=O)NC(c1cccc(F)c1)c1nc(-c2cccc(C(C)C)c2)cs1 (centres undefined) 41%, COc1cc2nc(SCc3c(C)noc3C)n(CCC3=CCCCC3)c(=O)c2cc1OC 106%, c1ccc(N2CCN(c3ccccc3)C2c2ccncc2)cc1 55.4%, CCC(CC)C(=O)c1c[nH]c(C(=O)NCc2ccccc2)c1 126%, CCOC(=O)C1CCCN(S(=O)(=O)c2ccc3c(c2)NC(=O)CO3)C1 (centres undefined) 150%, CCOc1ccc2c(c1)C(C)=CC(C)(C)N2S(=O)(=O)c1ccc(C)cc1 41.8% [at 10 µM], O=C1CC(Sc2nnc(-c3ccccc3O)o2)C(=O)N1c1ccccc1 (centres undefined) 49.7% [at 10 µM], CCOC(=O)c1[nH]c(C)c(C(=O)Nc2cc(OC)ccc2OC)c1C 50.2%, CC(=O)c1ccc(N2CCN(c3ccc(S(=O)(=O)NCCN(C)C)cc3[N+](=O)[O-])CC2)cc1 79.5%, CC(=O)c1ccc(N2CCN(c3ccc(S(=O)(=O)NCCCN(C)C)cc3[N+](=O)[O-])CC2)cc1 140% [at 10 µM], Cc1c(C(=O)NCCSCc2c(F)cccc2Cl)cnn1-c1ccc(Cl)cc1 111%, CC1CN(S(=O)(=O)c2ccc(C(=O)NCCCn3ccnc3)cc2)CC(C)O1 (centres undefined) 293%, O=C(c1cccc([N+](=O)[O-])c1)N1CCc2ccccc21 48%, CCN(CC)CC(=O)N1c2ccccc2CCc2ccc(NC(=O)c3cc(OC)c(OC)c(OC)c3)cc21 49.2%, CC(C)(C)c1ccc(NC(=O)N2CCN(c3ccc([N+](=O)[O-])cn3)CC2)cc1 138%, Cc1ccc(S(=O)(=O)Nc2ccc3c(c2)C(=O)N([C@@H](C)CO)C[C@@H](C)[C@H](CN(C)C(=O)Nc2cccc4ccccc24)OCCCC[C@H](C)O3)cc1 58.5%, CNC[C@H]1OCCCC[C@@H](C)Oc2ccc(NS(=O)(=O)c3ccccc3)cc2C(=O)N([C@H](C)CO)C[C@@H]1C 48.2% [at 21 µM], Cc1noc(C)c1S(=O)(=O)Nc1ccc2c(c1)C(=O)N([C@H](C)CO)C[C@H](C)[C@H](CN(C)C(=O)c1ccncc1)OCCCC[C@@H](C)O2 23.5%, C[C@@H]1CN([C@H](C)CO)C(=O)c2cc(N(C)C)ccc2O[C@@H](C)CCCCO[C@H]1CN(C)C(=O)Cc1ccccc1 77.6%, C[C@@H]1CCCCO[C@@H](CN(C)Cc2ccc(Cl)c(Cl)c2)[C@H](C)CN([C@@H](C)CO)C(=O)c2cc(NC(=O)CCC(F)(F)F)ccc2O1 32.3%, C[C@@H]1CCCCO[C@@H](CN(C)CC2CC2)[C@H](C)CN([C@H](C)CO)C(=O)c2cc(NS(=O)(=O)c3ccccc3)ccc2O1 39.4%, Cc1noc(C)c1S(=O)(=O)Nc1ccc2c(c1)C(=O)N([C@@H](C)CO)C[C@@H](C)[C@@H](CN(C)Cc1ccc3c(c1)OCO3)OCCCC[C@@H](C)O2 52%, O=C(OCc1nc2ccsc2c(=O)[nH]1)c1cccc(S(=O)(=O)N2CCOCC2)c1 5.56%, NCC[C@H]1CC[C@@H](NC(=O)C2CCCCC2)[C@@H](CO)O1 27.4%, O=C(C[C@H]1CC[C@H]2[C@@H](COC[C@@H](O)CN2C(=O)c2cc(Cl)cc(Cl)c2)O1)N1CCc2ccccc2C1 79.8%, N#Cc1ccccc1COC(=O)c1ccc2c(c1)OCCO2 163%, COc1ccc(NC(=O)Cn2ncc(Cl)c(Cl)c2=O)cc1S(=O)(=O)N1CCOCC1 67.1% [at 10 µM], CCc1nnc(NC(=O)Cc2ccc(S(=O)(=O)N3CCCCC3)cc2)s1 44%, Fc1ccc(-c2nn3c(C4COc5ccccc5O4)nnc3s2)cc1 (centres undefined) 135%, COc1ccc2c(c1)C(C)=CC(C)(C)N2S(=O)(=O)c1ccc(Br)cc1 49.3% [at 10 µM], OC(COc1ccc(CNCCc2ccc(C(F)(F)F)cc2)cc1)CN1CCCCC1 (centres undefined) 33.5%, CC1(C)CC(=O)C2=C(C1)Nc1ccccc1N1C(=O)c3ccccc3C21 (centres undefined) 65.3%, O=C(NCc1csc(-c2cccs2)n1)c1cccc(Cl)c1 53.2% [at 10 µM], CN1OC(COC(=O)c2ccccc2)CC1c1ccccc1 (centres undefined) 23.1%, CCC(=O)Nc1ccc(C(=O)Cn2ncc(Cl)c(Cl)c2=O)cc1 69%, O=S(=O)(c1ccccc1)N(CC(F)(F)F)c1ccc(C(O)(C(F)(F)F)C(F)(F)F)cc1 84.8%, COc1ccc(NC(=O)C2(C)Cc3c(-c4cccc(NC(C)=O)c4)ccnc3O2)cc1 (centres undefined) 53.5%, CCOC(=O)C1=CC[C@@H](c2ccccc2)N(S(=O)(=O)c2ccc(C)cc2)[C@H]1c1cccc(OC)c1 58.4%
